A selection: hits, their analogues and other compounds. The true share with any hit is near 3.5%.
FBW7 activator – human FBW7 E3 ligase activation, primary screen; Q969H0; hit rate 0.13% among 650,000; AlphaScreen FBW7–phospho-cyclin E peptide binding, activator screen; normalized activity (activation), % at 26.1 µM; AID 1259310; in the data active = normalized activity above about 1.9%;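 also: purified mutant Fbw7 with reduced substrate affinity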
MITF inh – inhibitors of human MITF | inhibition, % at 2.6 µM | AlphaScreen MITF homodimerization, bead proximity signal | hit rate 0.91% among 650,000; in the data active = inhibition above about 50%
GPR151 ag – human GPR151 activation | PathHunter beta-arrestin GPR151 cells, luminescence | activation, % at 11.2 µM | hit rate 1% among 650,000 | AID 1508602; in the data active = activation above about 4.9%
Target sequence (Q8TDV0 whole entry, looked up): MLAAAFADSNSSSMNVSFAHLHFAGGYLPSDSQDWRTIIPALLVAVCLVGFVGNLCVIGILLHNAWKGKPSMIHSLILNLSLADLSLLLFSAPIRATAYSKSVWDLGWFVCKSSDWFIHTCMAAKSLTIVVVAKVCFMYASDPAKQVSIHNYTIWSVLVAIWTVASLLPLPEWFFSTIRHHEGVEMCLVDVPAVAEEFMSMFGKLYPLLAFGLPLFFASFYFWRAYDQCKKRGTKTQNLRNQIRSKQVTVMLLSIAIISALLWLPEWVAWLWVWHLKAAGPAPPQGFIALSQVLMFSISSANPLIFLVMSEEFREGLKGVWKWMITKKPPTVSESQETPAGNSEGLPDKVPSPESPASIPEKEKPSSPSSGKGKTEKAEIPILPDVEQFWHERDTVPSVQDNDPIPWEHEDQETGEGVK
TEAD-YAP block – TEAD-YAP interaction inhibition. HEK-TIYL cells, TEAD-Gal4/YAP UAS-luciferase luminescence. inhibition, % at 9.12 µM. hit rate 1.4% among 640,000. AID 1259422; in the data active = inhibition above about 32%
GPR151 confirm – human GPR151 activation, confirmation screen; 6,700 tested, under 10 active; AID 1508609; GPR151 PathHunter beta-arrestin cells, luminescence, 90 min; % of EA-reagent control over plate median; shares compounds with GPR151 ag; activation, % at 11.2 µM;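 active = mean percent activation across replicates above the confirmation screen cutoff of 4.91%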
GPR119 counter – counter-screen for GPR151 activators: effect on human GPR119; activation, % at 11.2 µM; AID 1508611; shares compounds with GPR151 ag; hit rate 0.3% among 6,700; GPR119 PathHunter beta-arrestin cells, luminescence, 90 min; 0 = compound-well median, 100 = enzyme-acceptor control;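 active = mean percent activation in the counterscreen above 29.09%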;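 also: counterscreen on off-target GPR119 to flag nonselective hits from the GPR151 activator screen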
Large screens that a line does not name were inactive (follow-up assays come after a bar, where shown).

Cc1cc(C)cc(NC(=O)C(=O)/C=C(\O)c2ccccc2)c1	none
CCOC(=O)N1CCc2c(sc(NC(=O)c3cc(=O)c4ccccc4o3)c2C(N)=O)C1	none
O=S(=O)(c1cccc(-c2nnc(SCCOc3ccccc3)o2)c1)N1CCOCC1	GPR151 ag 6.5 | GPR151 confirm inactive | GPR119 counter inactive
CCC(CO)Nc1nccnc1-c1ccccc1F (stereo not drawn)	none
CC(CNC(=O)c1cc2ncccn2n1)Oc1cccc(CN(C)Cc2cccs2)c1 (stereo not drawn)	none
O=C(CN1CCN(c2ccccc2F)CC1)Nc1cc(C(F)(F)F)ccc1Cl	none
CN(C)c1ccc(-c2cnc3ccc(NCCc4cccnc4)nn23)cc1	none
Cc1ccc(OCCNC(=O)C(=O)NCc2ccco2)cc1	GPR151 ag 6.5, TEAD-YAP block 33 | GPR151 confirm inactive | GPR119 counter inactive
CCCOc1ccc(C(=O)Nc2nc3ccccc3s2)cc1	none
COc1ccc(NC(=O)COc2ccc(C3C(C#N)=C(N)Oc4n[nH]c(C)c43)cc2)cc1 (stereo not drawn)	GPR151 ag 10.0 | GPR151 confirm inactive | GPR119 counter inactive
COc1ccc(-c2csc(NC(=O)c3ccc(S(=O)(=O)N4CCCC4)cc3)n2)c(OC)c1	GPR151 ag 5.5 | GPR151 confirm inactive | GPR119 counter inactive
Cc1ccnc(NC(=O)C2CC=CCC2C(=O)O)c1 (stereo not drawn)	GPR151 ag 6.3 | GPR151 confirm inactive | GPR119 counter inactive
COC(=O)c1ccc(/C=c2\sc3nc(-c4ccc(OC)c(OC)c4)nn3c2=O)cc1	none
CCc1ccc(OCCCC(=O)NCc2ccco2)cc1	GPR151 ag 6.6 | GPR151 confirm inactive | GPR119 counter inactive
CCOc1ccc(NC(=O)COc2ccc(C3C(C#N)=C(N)Oc4n[nH]c(C)c43)cc2)cc1 (stereo not drawn)	none
O=C1CC(=O)Nc2cc(S(=O)(=O)NCC3COc4ccccc4O3)ccc2N1 (stereo not drawn)	GPR151 ag 5.0 | GPR151 confirm inactive | GPR119 counter inactive
Cc1nn(Cc2ccc(C(=O)NC3CCCC3)o2)c(C)c1[N+](=O)[O-]	GPR151 ag 5.5 | GPR151 confirm inactive | GPR119 counter inactive
C/C(=C/C(=O)c1ccc(Cl)cc1)Nc1cccc(O)c1	GPR151 ag 5.8 | GPR151 confirm inactive | GPR119 counter inactive
CC1CCN(c2ncnc(N)c2[N+](=O)[O-])CC1	none
COc1ccc(S(=O)(=O)Oc2cccc(C=C3C(=O)NC(=O)NC3=O)c2)cc1	GPR151 ag 6.1 | GPR151 confirm inactive | GPR119 counter inactive
O=C(Nc1ccccc1I)C(C(F)(F)F)C(F)(F)F	none
CCc1cccc(NC(=O)Nc2ccccc2)c1	none
COc1cc2nc(NCCCOC(C)C)n3nc(-c4cccnc4)nc3c2cc1OC	GPR151 ag 5.2 | GPR151 confirm inactive | GPR119 counter inactive
NC(=O)c1ccc(NC(=O)Cn2cc(S(=O)(=O)Cc3ccccc3)c3ccccc32)cc1	none
O=C(c1ccccc1F)N1CCN(Cc2ccc(Br)cc2)CC1	none
O=C(c1cc(F)c(F)cc1Cl)n1cc(Br)cn1	none
O=C(NCCc1ccc(Cl)cc1)c1ccc(-n2c(=S)[nH]c3ccccc3c2=O)cc1	none
CCOc1cc(/C=C/c2[nH]c(=O)[nH]c(=O)c2[N+](=O)[O-])ccc1O	GPR151 ag 6.5 | GPR151 confirm inactive | GPR119 counter inactive
COc1cccc(N2CC(NC(=O)N3CCN(c4ccc([N+](=O)[O-])cc4)CC3)CC2=O)c1 (stereo not drawn)	GPR151 ag 12 | GPR151 confirm inactive | GPR119 counter inactive
O=C(NCc1ccncc1)c1cnc2ccccc2n1	none
CC(C)CC(=O)NCC1Cc2c(F)ccc(-c3ccncc3)c2O1 (stereo not drawn)	none
COc1ccc(Nc2cc(C)nc3nc(C)nn23)c(OC)c1	none
CC(C)(C)c1ccc(OCCCC(=O)Nc2sc3c(c2C(N)=O)CCCC3)cc1	GPR151 ag 6.5 | GPR151 confirm inactive | GPR119 counter inactive
CCC(=O)N1c2ccccc2NC2=C(C(=O)CC(C)(C)C2)C1c1ccc(Cl)cc1 (stereo not drawn)	GPR151 ag 5.1 | GPR151 confirm inactive | GPR119 counter inactive
CCN(CC)S(=O)(=O)c1ccc(NC(=O)CCc2ccccc2)cc1	none
CCn1nnnc1SCC(=O)N1CCN(C(=O)c2ccco2)CC1	GPR151 ag 5.0 | GPR151 confirm inactive | GPR119 counter inactive
O=C(NC1CC1)c1cnc(NCCCN2CCCC2=O)s1	GPR151 ag 6.0 | GPR151 confirm inactive | GPR119 counter inactive
COC(=O)c1ccc(C(=O)OC)c(NS(=O)(=O)c2ccc(OC)c(Cl)c2Cl)c1	GPR151 ag 9.5 | GPR151 confirm inactive | GPR119 counter inactive
CCN(c1ccccc1)S(=O)(=O)c1ccc(=O)[nH]c1	GPR151 ag 6.3 | GPR151 confirm inactive | GPR119 counter inactive
COc1cc(Nc2nc(Nc3ccccc3)nc3nc[nH]c23)cc(OC)c1OC	none
COc1ccccc1NC(=O)CC(O)(C(F)(F)F)C(F)(F)F	GPR151 ag 5.8 | GPR151 confirm inactive | GPR119 counter inactive
CCc1cccc(C)c1NC(=O)C(C)C	none
CC(=O)c1cc(-c2ccccc2)n(CC(=O)N2CCc3ccccc32)c1C	none
CCOC(=O)c1c(C)n(C)c2c1cc(O)c1ccccc12	GPR151 ag 6.1 | GPR151 confirm inactive | GPR119 counter inactive
CC(OCc1ccccc1)C(NC(=O)OC(C)(C)C)C(=O)Nc1nccs1 (stereo not drawn)	GPR151 ag 13.4 | GPR151 confirm inactive | GPR119 counter inactive
O=C(Nc1ccc([N+](=O)[O-])cc1)C1CC1	GPR151 ag 7.5 | GPR151 confirm inactive | GPR119 counter inactive
C[n+]1cccc(C(=O)Nc2ccccc2)c1	GPR151 ag 5.4 | GPR151 confirm inactive | GPR119 counter inactive
Cc1cccc(CNC(=O)CC2C(=O)NCCN2Cc2c(F)cccc2Cl)n1 (stereo not drawn)	GPR151 ag 5.1 | GPR151 confirm inactive | GPR119 counter inactive
COC(=O)[C@@H]1CC[C@H](C)[C@@H](c2ccc(C)cc2)N1C(=O)c1ccc(/C=N/O[C@H](C)CN2CCCc3nc(C)c(C)cc32)cc1	none (no result: TEAD-YAP block)
Cc1c(Cl)cccc1NC(=O)CN1CCC(NC(=O)C2CCCCC2)CC1	GPR151 ag 8.4 | GPR151 confirm inactive | GPR119 counter inactive
CCOc1ccc2nc(NCCNC(=S)NCCCOC)c(C#N)cc2c1	none
CC1=C(C(=O)OCc2ccccc2)C(c2cccs2)C(C#N)=C(N)O1 (stereo not drawn)	none
c1ccc(COC2CCCN(Cc3nc(-c4ccc5c(c4)OCO5)no3)C2)nc1 (stereo not drawn)	GPR151 ag 16.1 | GPR151 confirm inactive | GPR119 counter inactive

Assay outcomes from PubChem BioAssay.
